# Measured values as given in ChEMBL document CHEMBL4513146, “CO-ADD screening of Karazin Kharkiv National University (Ukraine) compounds”.
# Measured potencies and affinities stand elsewhere.
# Key:
# [1] = tested on: Staphylococcus aureus; settings: Concentration 32 ug.mL-1;; ASSAY_TEST Inhibition of Bacterial Growth; detection method Absorption (OD600); MEDIA CAMHB; plate type 384well; NBS; CORNING #3640; time 18 hr
# [2] = tested on: Escherichia coli; settings: Concentration 32 ug.mL-1;; ASSAY_TEST Inhibition of Bacterial Growth; detection method Absorption (OD600); MEDIA CAMHB; plate type 384well; NBS; CORNING #3640; time 18 hr
SMILES,Inhibition [1] [%],Inhibition [2] [%]
Cc1ccc(Oc2nccn3c(=O)n(CC(=O)Nc4ccc5c(c4)OCO5)nc23)cc1,6.26,-6.61
CCCc1nnc2c(=O)n(CC(=O)Nc3ccc(Br)cc3)c3ccccc3n12,11.05,2.53
CCOC(=O)c1ccc(NC(=O)Cn2nc3c(N4CCOCC4)nccn3c2=O)cc1,2.06,-3.52
COc1cccc(CSc2nnc3c(=O)n(-c4ccc(Br)cc4)ccn23)c1,20.73,-1.68
CCC(C)NC(=O)c1ccc2c(=O)n(CCC(C)C)c3nn(CC#N)c(=O)n3c2c1 (centres undefined),11.05,-1.24
O=C(Cn1nc2c(SC3CCCCC3)nccn2c1=O)Nc1ccccc1Br,-0.6,-5.42
O=S(=O)(c1ccc2nncn2c1)N(Cc1cc(F)cc(F)c1)c1ccc(F)cc1,2.59,-3.43
Cc1ccc(Oc2nccn3c(=O)n(CC(=O)Nc4ccccc4Br)nc23)cc1,10.09,-0.96
Cc1cccc(NC(=O)Cn2nc3ccc(-c4ccc(C)c(C)c4)nn3c2=O)c1,-13.22,-14.87
O=C(CSc1nnc2c(=O)n(-c3cccc(F)c3)ccn12)Nc1ccc(Br)cc1,17.12,-2.48
CCc1ccccc1Sc1nccn2c(=O)n(CC(=O)Nc3ccc(OC)c(Cl)c3)nc12,1.89,-5.89
O=C(Cn1nc2c3cc(-c4ccccc4)nn3ccn2c1=O)N1CCCc2ccccc21,4.94,2.28
